# Assay outcomes (PubChem BioAssay)
# HT1080-NT tox – kills 2HG-producing HT-1080-NT fibrosarcoma cells; HT-1080-NT fibrosarcoma viability, CellTiter-Glo ATP luminescence, 48 h; Potency, µM (doses to about 46.1 µM), without a hit: at the highest dose activity, negative = less viability, actives largely listed as cytotoxic; hit rate 1.6% among 360,000;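 also: NT is the 2HG producing partner of a matched IDH1 knockdown line; 0% = DMSO-treated cells and -100% = media-only wells without cells; nearly all actives have a fitted effect of over 55% in size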
#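 HT-1080-NT fibrosarcoma cells (2HG-overproducing), 750 cells/well in RPMI with 5% FBS, dosed after 2 h and incubated 48 h at 37C. CellTiter-Glo luminescence normalized to DMSO and no-cell wells; concentration-response curves fitted and classed.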
# MCF10A rerep – inducers of DNA re-replication in MCF 10A breast cells | MCF 10A DNA re-replication, Hoechst nuclear intensity, 48 h | Potency, µM (doses to about 46.1 µM), inactives show top-dose activity, positive = re-replication, usual class: activators | hit rate 2.9% among 350,000 | AID 624296; also: % of control where 0% means no effect; nearly all actives have a fitted effect of over 50% in size
# KB-3-1 cytotox – KB-3-1 parental cell cytotoxicity; Potency, µM (top dose mostly 46.1 µM), actives largely listed as cytotoxic; AID 1347075; hit rate 1.4% among 400,000; KB-3-1 viability, CellTiter-Glo ATP luminescence, 72 h; also: % is scaled to controls: 0 for no effect and ±100 for the full control effect; nearly all actives have a fitted effect of over 60% in size
#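 Multi-concentration cytotoxicity screen in KB-3-1 cells grown in DMEM lacking phenol red with 10% FBS. After 72 h at 37 °C with compound, ATP-dependent luminescence was recorded.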
# SW480 rereplic – induces DNA re-replication in SW480 colon adenocarcinoma cells; SW480 DNA re-replication, Hoechst DNA content imaging, 48 h; Potency, µM (doses to about 46.1 µM), for the others: at the top dose re-replication activation, hits mostly activators; hit rate 1.8% among 340,000; also: % of control where 0% means no effect; nearly all actives have a fitted effect of over 55% in size
#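 Treated cells incubate 48 hr (37 C, 5% CO2), are stained 40 min with Hoechst, and nuclear fluorescence is enumerated; a rise in nuclei with high DNA signal marks re-replication.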
# KB-V1 MDR tox – KB-V1 MDR subline cytotoxicity. KB-V1 MDR cells viability, CellTiter-Glo, 72 h. Potency, µM (series often up to 46.1 µM), hits mostly cytotoxic. hit rate 3.4% among 400,000. AID 1347076; also: % is scaled to controls: 0 for no effect and ±100 for the full control effect; nearly all actives have a fitted effect of over 60% in size
#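 KB-V1 MDR subline cells in DMEM (phenol-red free, 10% FBS) exposed to compounds in qHTS concentration series for 72 h at 37 degrees C. Viability read by CellTiter-Glo luminescence; concentration-effect curves fitted after normalization and correction.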
# HT1080 IDH1KD tx – toxicity to HT-1080 IDH1 knockdown cells (counter line); Potency, µM (highest dose often 46.1 µM), without a hit: top-dose activity, negative = toxicity, hits mostly cytotoxic; hit rate 2% among 360,000; AID 686971; HT-1080 IDH1 knockdown viability, ATP luminescence, 48 h;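 also: 0% = DMSO wells and -100% = cell-free medium wells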
#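 IDH1KD HT-1080 cells, 750/well, RPMI + 5% FBS; compound pinned after 2 h settling; 48 h, 37 °C; CellTiter-Glo luminescence; % activity normalised to DMSO and no-cell wells; curves fitted, classed by r2 and efficacy.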
# Active calls of the source: *; i = inactive; ? = inconclusive; nt = not tested or not shown; ! = not active in a repeat. A selection: hits, their analogues and other compounds. The true share with any hit is near 8%. Calls follow the shape of the dose curve; as a rule, active = well fitted curve in the direction sought with a large enough effect; inconclusive = small, poorly fitted or top-dose-only effect, or another doubt; inactive = no such curve, though single readings can be large; an effect the other way counts as inactive or inconclusive. Potency is read from the fitted curve at half-maximal effect.
SMILES,HT1080-NT tox,MCF10A rerep,KB-3-1 cytotox,SW480 rereplic,KB-V1 MDR tox,HT1080 IDH1KD tx
Cc1ccc(C)c(N2CCN(C(=O)Cn3cnc4nc5c(cc4c3=O)CCCC5)CC2)c1,nt,nt,i,nt,i,nt
COc1ccc(-c2cnnn2-c2ccc(NC(=O)c3c(F)cccc3F)cc2)cc1,nt,nt,i,nt,i,nt
CCC(C)NC(=O)CSc1nc2n[nH]c(C)c2c(=N)n1-c1ccc(C)c(Cl)c1 (stereo not drawn),nt,nt,i,nt,i,nt
C[C@@H](N)C(=O)N[C@H]1CCC2C3CC=C4C[C@@H](O)CC[C@]4(C)C3CC[C@@]21C (stereo partly drawn),-4.9%,?,i,?,i,-5.8%
Cc1ccc(C(=O)COC(=O)C2C3C=CC(C3)C2C(=O)OCC(=O)c2ccc(C)c(C)c2)cc1C (stereo not drawn),2.5%,2.9%,?,2.0%,16.4µM*,-1.2%
Cc1nnc2sc(-c3csc4c3CCCC4)nn12,2.7%,?,8.2µM*,-2.8%,7.31µM*,-3.0%
CN(C)CCCNc1nc2cc(-c3ccccc3)sc2c(=O)n1C,9.2µM*,nt,i,nt,i,?
CC(=O)Oc1ccc(-c2nc(-c3ccccc3)no2)cc1,nt,nt,?,nt,i,nt
COc1cc(NC(=O)c2cccs2)c(OC)cc1NC(=O)c1ccco1,3.9%,12.0%,i,-314.4%,?,-3.3%
COc1ccc(S(=O)(=O)N(CC(=O)NC(C)c2ccccc2)c2ccc(C)cc2)cc1OC (stereo not drawn),nt,nt,i,nt,?,nt
CS(=O)(=O)N1CCCC(c2nc(-c3ccc(S(=O)(=O)NCc4ccccc4)cc3)no2)C1 (stereo not drawn),?,?,?,-0.1%,3.26µM*,?
O=C(NCC1CCN(c2ccc(S(=O)(=O)N3CCOCC3)cc2)CC1)Nc1ccccc1,-0.7%,?,i,0.0%,i,-2.6%
COc1ccc(N(C(C)C(=O)N2CCCC2)S(C)(=O)=O)cc1 (stereo not drawn),11.1%,6.5%,i,-1.2%,i,8.3%
CC(=O)OCCCNc1cc(Sc2nc3ccccc3s2)c2nonc2c1[N+](=O)[O-],-4.2%,?,i,11.8%,i,1.1%
COc1ccccc1-n1cc([C@@H]2C[C@H]3CN(c4ccccc4)C(=O)[C@]34CCCN24)cn1,?,2.59µM*,i,8.2µM*,7.31µM*,5.8µM*
COc1ccc(C2CC(c3ccccc3)=NN2c2ccc(S(N)(=O)=O)cc2)cc1OC (stereo not drawn),?,16.4µM*,i,23.1µM*,i,?
CC1CCN(S(=O)(=O)c2cn(CC(=O)N3CC(C)CC(C)C3)c(=O)c3ccccc23)CC1 (stereo not drawn),0.7%,-1.9%,i,-2.3%,1.3µM*,-10.2%
CC(=NNc1nc2ccccc2s1)c1ncccn1,?,?,2.31µM*,?,1.3µM*,1.16µM*
COc1ccc(-c2ccoc2)cc1[C@H]1[C@H]2C=CC[C@@H](C)[C@@H]2C(=O)N1Cc1ccccc1,?,18.4µM*,?,6.5%,i,?
COc1ccc(C(=O)NNC(=O)c2cccc(S(=O)(=O)N3CCOCC3)c2)cc1,2.0%,-0.2%,i,1.5%,?,1.7%
CN(Cc1cnc2nc(N)nc(N)c2n1)c1ccc(C(=O)N[C@@H](CCC(=O)O)C(=O)O)cc1,0.0052µM*!,-43.2%,0.0651µM*!,?,0.0291µM*!,0.0461µM*!
C=CC(=O)N1c2ccccc2Sc2ccc(NC(=O)OCC)cc21,?,6.51µM*,?,?,i,?
COc1ccc(NC(=O)NCCn2nnc3cc(S(=O)(=O)N(C)C)ccc32)cc1,nt,nt,i,nt,i,nt
CN1CCc2nc3sc(C(=O)C45CC6CC(CC(C6)C4)C5)c(N)c3cc2C1,-2.6%,9.2µM*,i,20.6µM*,i,-0.6%
Cc1ccccc1S(=O)(=O)N1C[C@H]2CON(C)[C@H]2C[C@H]1c1cccc(N2CCOCC2)c1,-1.0%,-8.4%,?,-3.6%,i,-1.5%
COc1ccc(OCc2nc3c4c(ncn3n2)-c2ccccc2CC42CCCC2)cc1,5.5%,-39.7%,i,7.2%,11.6µM*,13.3%
COc1cc(OC)cc(C(=O)NCCNc2nc3cc(C)cc(C)c3cc2C#N)c1,-16.5%,16.4µM*,i,?,i,-18.5%
